High-throughput results from PubChem BioAssay.
An excerpt weighted towards active compounds, which were near 4.1% of everything screened.
hgDAF12 agonist: H. glycines DAF-12 receptor agonists, primary screen, cell-based, luminescence, HEK293, GAL4 fusion, UAS-luciferase; Nuclear hormone receptor DAF-12 (Heterodera glycines), GAL4 fusion; activation, % at 6.8 µM; AID 687014, 2013; HEK293 GAL4-hgDAF12 UAS-luciferase reporter, agonist luminescence; normalized to butyrate control; hit rate 1.8% among 370,000;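 active = activation above a cutoff set at the mean of all screened compounds plus 3 SD, cut at about 10% in these data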;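 also: 0% = DMSO wells and 100% = sodium butyrate wells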
DAX1 inh-1: DAX1 (NR0B1) inhibitors on StAR promoter, primary screen, cell-based, luminescence, SF-1 (NR5A1), full-length DAX-1; hit rate 1.1% among 370,000; inhibition, % at 6.8 µM; HEK293T StAR-luciferase reporter, SF-1/DAX-1 repression relief;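 active = inhibition above the mean over all tested compounds plus 3 SD, cut at about 3.6% in these data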;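 also: 0% = DAX-1 cells with DMSO and 100% = cells lacking DAX-1 with DMSO; higher inhibition means more luminescence from relief of DAX-1 repression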
ssDAF12 agonist: S. stercoralis DAF-12 nuclear receptor activators, primary screen, cell-based, luminescence, HEK293, GRIP1 co-expression, lit1-tk-luc; Nuclear hormone receptor DAF-12 (Strongyloides stercoralis); activation, % at 6.8 µM; hit rate 1% among 370,000; HEK293 ssDAF-12/GRIP1 lit1-tk-luc reporter; % of 3 µM dafachronic acid response; AID 652126, 2013;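 active = activation above the mean over all tested compounds plus 3 SD, cut at about 0.9% in these data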;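 also: 0% = DMSO-only wells and 100% = 3 µM delta7-dafachronic acid wells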
hcDAF-12 act: H. contortus DAF-12 nuclear receptor activators, primary screen, cell-based, luminescence, HEK293, lit1-tk-luc reporter; HEK293 hcDAF-12 lit1-tk-luc reporter; 0% DMSO, 100% Δ7-dafachronic acid; activation, % at 6.8 µM; hit rate 1.4% among 370,000; AID 652067, 2013;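 active = activation above the mean of all tested compounds plus 3 SD, cut at about 5.5% in these data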;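 also: 100% = response to 3 µM Δ7-dafachronic acid high control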
DAX1 inh-2: DAX1 (NR0B1) inhibitors, primary screen, cell-based, HEK293, Gal4-DAX1, luciferase luminescence | Nuclear receptor subfamily 0 group B member 1 (Homo sapiens), P51843 | HEK293 Gal4-DAX1 luciferase reporter | inhibition, % at 6.75 µM | hit rate 0.99% among 340,000;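 active = inhibition above the mean over all tested compounds plus 3 SD, cut at about 4.2% in these data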;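 also: 0% = DAX1-transfected cells with DMSO and 100% = empty-vector control cells with DMSO; inhibition shows as a rise in luminescence from relieved DAX1 repression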
Target sequence (P51843 207-470 limits assumed): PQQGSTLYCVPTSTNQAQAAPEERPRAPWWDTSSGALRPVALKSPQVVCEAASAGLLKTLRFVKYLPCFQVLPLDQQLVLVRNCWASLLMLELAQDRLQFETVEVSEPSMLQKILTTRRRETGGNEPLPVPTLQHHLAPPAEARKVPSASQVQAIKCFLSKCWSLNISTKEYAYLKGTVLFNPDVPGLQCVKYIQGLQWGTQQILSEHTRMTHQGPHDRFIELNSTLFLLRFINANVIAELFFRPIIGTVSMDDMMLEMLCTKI
Starred values were filed as active, the others as inactive; / = no result shown.

SMILES | hgDAF12 agonist | DAX1 inh-1 | ssDAF12 agonist | hcDAF-12 act | DAX1 inh-2
O=C(O)c1nccnc1C(=O)Nc1ccc(S(=O)(=O)N2CCOCC2)cc1 | -3 | 0 | 1.8* | -1 | 1
CCCCOc1cccc(C(=O)NCCc2ccccc2-c2ccccc2CCC(=O)NCc2ccccc2)c1 | 3 | 0 | -1 | 1 | /
CCOC(=O)[C@@]12CN(C(=O)OC(C)(C)C)CC=C1N(Cc1ccc(OC)cc1)C(=O)[C@H]2CC(=O)NCCCOC | -2 | -1 | -1 | -2 | /
CN1OC[C@@H]2CN[C@H](c3ccc(-c4cc5ccccc5o4)cc3)C[C@@H]21 | / | / | / | / | -5
COc1cc(C(=O)Nc2c(C(=O)O)[nH]c3ccccc23)cc(OC)c1OC | 1 | 0 | 1 | 6.1* | 1
N#Cc1ccc(/C=C2\CC3(OC(=O)c4cccc(F)c4)CCCN2C3)cc1 (stereo not drawn) | 2 | -2 | -2 | -1 | /
O=C(O)CCc1ncc(C(F)(F)F)cc1Cl | -1 | 0 | -1 | -2 | 0
OCCc1ccc(NCCc2cccs2)cc1 | 11* | 3 | -1 | 5 | /
O=C1CNC(=O)/C(=C/c2ccco2)N1 | -5 | 0 | -1 | 0 | 4.4*
O=C(NC(=S)N1CCc2ccccc21)C1CCC1 | -3 | 0 | -1 | 5.7* | 0
COC(=O)[C@]12C[C@H](CC(=O)NCc3cccs3)C(=O)N(Cc3ccc4c(c3)OCO4)C1=C[C@H](COCc1ccccc1)O[C@@H]2C | 0 | -1 | -1 | -1 | /
N#Cc1ccccc1NC(=S)NC(=O)c1cccnc1 | 0 | 0 | -1 | 4 | 1
N#Cc1ccccc1OCC(=O)NC(=O)NCc1ccco1 | 11* | 1 | -1 | 1 | 7.0*
CC(=O)c1cccc(NC(=O)c2cc3ccccn3n2)c1 | 7 | 3.7* | 0 | 1 | 0
Cc1ccc(-c2nc(N/N=C/c3cccc([N+](=O)[O-])c3)c3ccccc3n2)cc1 | 8 | -1 | -1 | 3 | 0
CCOC(=O)N1CCN(C(=O)c2ccc3c(c2)N(Cc2cc(C)ccc2C)C(=O)c2ccccc2S3=O)CC1 (stereo not drawn) | 1 | 0 | -1 | 0 | -1
CCOc1cc(/C=N/Nc2ccccc2Cl)ccc1OCC(=O)O | 0 | 2 | 0 | 6.3* | -1
COc1ccc(OCc2cc(C(=O)N(C)Cc3cc(C4CC4)n[nH]3)no2)c(Cl)c1 | 8 | 4.2* | -1 | 4 | 1
CC(Oc1ccccc1)C(=O)N=Nc1c(O)[nH]c2ccc(Br)cc12 (stereo not drawn) | -4 | 0 | 2.2* | 1 | -1
O=C1C(=Cc2cccc(F)c2)Cc2ccccc21 | 13* | 0 | -1 | -1 | /
CC(C)=CCN1CCN(Cc2c[nH]c3ccccc23)CC1CCO (stereo not drawn) | 3 | 0 | 0.9* | 3 | 0
Cc1cc(C)cc(NC(=O)CSc2nccn2Cc2ccco2)c1 | 0 | -2 | -1 | -1 | 0
O=C(Nc1ccc2[nH]ccc2c1)c1cc(-c2ccc(Cl)cc2)nc2ccccc12 | 6 | 0 | 1 | 6.2* | /
O=C(NCCN1CCNC1=O)c1ccc2sc([C@H]3C[C@H](O)[C@@H](CO)O3)nc2c1 | 1 | 0 | -1 | -1 | /
Cc1ccc(NC(=O)c2cc(N3C(=O)C=CC3=O)ccc2Cl)cc1C | 11* | 0 | 0 | 1 | -1
SMILES | hgDAF12 agonist | DAX1 inh-1 | ssDAF12 agonist | hcDAF-12 act | DAX1 inh-2
COc1ccc(-c2cc(C(=O)N3CCOCC3)no2)cc1 | 10 | 3 | 1.3* | 5 | -1
COc1ccc(-c2nnc(SCC(=O)N/N=C\C=C/c3ccco3)n2-c2ccc(C)cc2)cc1 | -2 | -1 | -1 | -3 | /
CCn1c(/N=C/c2ccccc2O)nc2ccccc21 | 3 | 0 | 0 | 3 | 1
CC(c1nccs1)N(C)C(=O)CCc1nnc(Cc2c[nH]c3ccccc23)o1 (stereo not drawn) | -4 | -1 | 3.5* | 2 | 0
CN1CCc2c(sc(/N=C/c3c[nH]c4ccccc34)c2C(N)=O)C1 | 3 | 0 | 0 | 5.9* | /
O=C(Nc1ccc([N+](=O)[O-])cc1)c1ccccc1F | 12* | 2 | -1 | 2 | 2
CSCC[C@H](N)C(=O)N1CCC(C(=O)N[C@@H](C)C(=O)NCc2ccc(F)cc2)CC1 | 1 | 0 | -2 | 1 | 3
CCOc1ccc(Cn2nnc(C(=O)NCCc3ccccc3)c2N)cc1 | 7 | 1 | -1 | -2 | 4.4*
O=C(c1ccc(CSc2nc3ccncc3[nH]2)cc1)N1CCN(c2cccc(Cl)c2)CC1 | -11 | -5 | -2 | -5 | -3
O=C(OCc1ccccc1)[C@H](Cc1ccccc1)NC(=O)[C@@H]1CC=C[C@@H]2CCN(Cc3ccc(Cl)cc3)C(=O)[C@@H]21 | -1 | / | -1 | -1 | /
COc1ccc(C2CC(c3ccc(Cl)cc3Cl)n3nc(N)nc3N2)cc1 (stereo not drawn) | -1 | 0 | -1 | -2 | 5.2*
COc1ccc(OC)c(N)c1 | -3 | -1 | -1 | -1 | 5.1*
O=C1CC(NNc2ccccc2)C(=O)N1c1ccccc1 (stereo not drawn) | 0 | 1 | 0 | 6.3* | 2
COC(=O)[C@]1(C#N)CC(=O)N(C)[C@@H]1c1ccccc1 | 5 | 1 | -1 | 2 | /
Cc1cccc(OCCC(=O)OCC(=O)Nc2c(C)nn(-c3ccccc3)c2C)c1 | -1 | 0 | -1 | 1 | 1
O=C(Nc1cc2c(oc1=O)CCCC2=O)c1ccc(Cl)cc1 | 5 | 0 | -1 | 0 | 3
CSCC[C@@H](C(=O)O)N1Cc2ccccc2C1=O | -3 | 0 | 0 | 6.0* | 0
CC(C)C(NC(=O)C12CC3CC(CC(C3)C1)C2)C(=O)N/N=C/C1=C(N2CCOCC2)C(=C\c2cccc([N+](=O)[O-])c2)/CC1 (stereo not drawn) | 1 | -1 | -1 | 0 | 0
C/C(=N\NC(=O)c1cccc([N+](=O)[O-])c1)c1cccs1 | 6 | 1 | -1 | 1 | 4.9*
COc1ccc(C(=O)n2cnc3ccccc32)cc1[N+](=O)[O-] | 4 | 0 | 1.4* | 5 | 1
O=C(COc1ccc(F)cc1Br)N1CCc2ccccc21 | 11* | 3 | 0 | 1 | 2
Cc1cccc(C(=O)OCC(=O)NCC2COc3ccccc3O2)c1 (stereo not drawn) | -2 | 4.3* | -1 | 3 | 0
O=C(NCc1cccnc1)c1cc(-c2cccs2)on1 | 12* | -1 | -1 | 1 | 2
O=C(NC1CCCCN(Cc2cccc(Cl)c2)C1=O)c1ccc2ccccc2c1 (stereo not drawn) | 3 | 0 | -2 | -2 | /
Cn1c(=O)[nH]c(=O)c2c1nc1n2CC(O)CN1c1ccccc1 (stereo not drawn) | -1 | 0 | -1 | -1 | 0
O=C(COC(=O)COc1ccc2ccccc2c1)NCC(F)(F)F | 0 | 0 | -1 | 5.6* | 0
